Screening results deposited in PubChem BioAssay by National Center for Advancing Translational Sciences (NCATS).
LmPK inh – inhibitors of Leishmania mexicana pyruvate kinase; Q27686; purified LmPK, Kinase-Glo ATP luminescence, 1 h; Potency, µM (series often up to 57.5 µM), without a hit: at the highest dose activity change, negative = inhibition, actives largely listed as inhibitors; hit rate 0.37% among 290,000; AID 1721; further: potency means the concentration at half of the fitted maximal effect; on the % scale 0 is the no-effect control and ±100 the full control effect
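ATP generated from ADP (0.1 mM) and PEP (0.5 mM) by 0.1 nM LmPK over 1 h at room temperature (pH 7.2 imidazole buffer) was detected by coupled luciferase luminescence. Values were normalized to uninhibited and no-enzyme wells.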
Sm TGR inh – blocks Schistosoma mansoni thioredoxin glutathione reductase; hit rate 3% among 360,000; AID 485364; Potency, µM (top dose mostly 114 µM), for the others: at the highest dose activity change, negative = inhibition, actives largely listed as inhibitors; purified TGR, DTNB reduction, TNB absorbance 405 nm; Q962Y6; further: potency means the concentration at half of the fitted maximal effect; on the % scale 0 is the no-effect control and ±100 the full control effect; nearly all actives have a fitted effect of over 60% in size
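First, TGR (20 nM dispensed) and NADPH were mixed with compound. Second, a 15 min room-temperature incubation followed. Third, further NADPH and then DTNB were added to start the reaction. Finally, TNB absorbance was monitored kinetically.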
Giardia FBPA inh – inhibitors of Giardia lamblia fructose-1,6-bisphosphate aldolase; AID 2451; purified Giardia FBPA; A8B2U2; hit rate 0.71% among 290,000; Potency, µM (series often up to 59.6 µM), inactives show top-dose activity, negative = inhibition, usual class: inhibitors; further: potency means the concentration at half of the fitted maximal effect; on the % scale 0 is the no-effect control and ±100 the full control effect; nearly all actives have a fitted effect of over 55% in size
Target sequence (A8B2U2 whole entry, looked up): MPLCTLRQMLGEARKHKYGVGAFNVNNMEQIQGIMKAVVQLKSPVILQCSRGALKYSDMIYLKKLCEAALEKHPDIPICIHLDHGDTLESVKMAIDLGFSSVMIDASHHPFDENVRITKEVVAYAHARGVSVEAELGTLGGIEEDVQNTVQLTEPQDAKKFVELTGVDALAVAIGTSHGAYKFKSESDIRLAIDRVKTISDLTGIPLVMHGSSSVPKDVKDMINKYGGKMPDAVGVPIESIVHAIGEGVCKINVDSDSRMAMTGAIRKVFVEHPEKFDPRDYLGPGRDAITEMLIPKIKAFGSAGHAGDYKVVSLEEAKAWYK
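Giardia FBPA (40 nM reagent) was preincubated 10 min at RT with compound (up to 57.5 uM final), then substrate plus GAPDH/TPI/NAD/arsenate coupling system with diaphorase/resazurin was added; resorufin fluorescence (525/598 nm) was read after 20 min.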
CHX counter – counter-screen hit for Shiga toxin inhibitors, cycloheximide. cell reporter, cycloheximide protein synthesis inhibition counterscreen. max response, %. hit rate 12% among 300,000. AID 2314; in the data active means max response mostly above about 13%, no sharp cut-off; inactive means mostly below about 14%; further: read at 38.3 µM for the half of the compounds with a filed dose; 0% is about no effect
Shiga toxin inh – blocks Shiga toxin action in Vero cells. inhibition, % at 38.7 µM. Vero cells, Shiga toxin protein synthesis inhibition reporter. AID 2315. hit rate 9.2% among 290,000; in the data active means inhibition mostly above about 28%, no sharp cut-off; inactive means mostly below about 43%; further: 0% is about no effect
Tb PYK inh – T. brucei pyruvate kinase inhibition. hit rate 0.12% among 410,000. TbPYK enzyme, Kinase-Glo Plus ATP luminescence, 45 min. Q57TT1. AID 624173. Potency, µM (top dose mostly 76.8 µM), for inactives: at the highest dose activity, negative = inhibition, most hits filed as inhibitors; further: potency means the concentration at half of the fitted maximal effect; on the % scale 0 is the no-effect control and ±100 the full control effect; nearly all actives have a fitted effect of over 50% in size
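Luminescent Kinase-Glo Plus end-point after 45 min room-temperature reaction of T. brucei pyruvate kinase started with 130 uM ADP (final). Buffer TEA 50 mM pH 7.2 with KCl, MgCl2, BSA, Tween-20; titration-based qHTS with fitted concentration-effect curves.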
Numbers without * were called inactive; ? = inconclusive; nt = not tested or not shown; [ ] = remark or other dose. Shown is part of a subset that was picked to be rich in hits. Unless noted, the call rests on the fitted dose curve; in most records, active means well fitted curve in the direction sought with a large enough effect; inconclusive means small, poorly fitted or top-dose-only effect, or another doubt; inactive means no such curve, though single readings can be large; an effect the other way counts as inactive or inconclusive.

SMILES	LmPK inh	Sm TGR inh	Giardia FBPA inh	CHX counter	Shiga toxin inh	Tb PYK inh
O=C(/C=C/c1ccccc1)c1c[nH]c2ccccc12	-6%	5%	0%	34*	64*	4%
CC(C)CCN1CC(O)=C(c2nc3ccccc3[nH]2)C1=N	2%	0%	10%	17*	35	2%
Cn1ccc(C(=O)Nc2ccc3c(c2)OCCO3)n1	?	4%	-3%	49*	71*	-14%
Oc1ccc(/C=N/Nc2ccc(C(F)(F)F)cn2)c(O)c1	-6%	-11%	2%	52*	56*	nt
CC1=NN(C(N)=S)C(=O)C1N=Nc1ccccc1Cl (stereo not drawn)	6%	-22%	16%	18*	nt	-6%
N#Cc1cncc(C#Cc2ccccc2)c1	4%	3%	-2%	8.8*	17	6%
CC(C)=CCC[C@](C)(O)C1CC[C@]2(C)[C@@H]1CC[C@@H]1[C@@]3(C)CCC(=O)C(C)(C)[C@@H]3CC[C@]12C (stereo partly drawn)	nt	nt	2%	-6	-4	nt
Cc1cnnn1-c1ccc(C(=O)CCl)cc1	-4%	5.6µM*	nt	8	-15	-15%
CCOC(=O)c1cc(NC(=O)C2CCCO2)cc(C(=O)OCC)c1 (stereo not drawn)	2%	-3%	-1%	1	-7	-38%
Oc1ccccc1-c1cc(-c2ccccc2)n[nH]1	nt	nt	nt	nt	nt	2%
N=C1C(c2nc3ccccc3c(=O)[nH]2)=C(O)CN1CCO	-4%	11%	-2%	11	-17	-6%
CC(C)c1ccc(NC(=O)COc2ccccn2)cc1	2%	4%	3%	45*	84*	0%
CN1C(=O)C(Cl)(Cl)C(=O)c2ccccc21	-11%	0%	5µM*	18*	6	14µM*
CCOC(=O)c1cc(-c2ccccc2)n(CCC(=O)Nc2nc3c(C)cccc3s2)c1C	nt	2%	nt	nt	nt	6%[15.4 µM]
COC(=O)c1ccccc1NC(=O)CSc1nc2sc3c(c2c(=O)[nH]1)CCCC3	nt	4%	nt	-4	2	-33%
O=C(Nc1ccn(Cc2ccc(Cl)cc2)n1)c1ccccc1	3%	5%	-1%	21*	90*	-1%
COc1ccccc1Nc1nc(-c2ccccc2)c(CC(=O)O)s1	nt	-28%	nt	nt	nt	-6%
O=C(O)c1ccc(N=Nc2c(O)ccc3ncccc23)cc1	-9%	-29%	?	22*	65	-10%
Cc1ccc(N/C=C2\CCCCC2=O)nc1	-22%	8%	-13%	58*	107*	-2%
O=C(Nc1ccc(Br)cn1)c1ccc2ccccc2c1	7%	-16%	3%	29*	nt	-6%
O=C(Nc1sc2c(c1C(=O)O)CCC2)c1cccs1	?	-19%	?	48*	115*	-17%
O=C(COC(=O)Cc1ccccc1)Nc1ncc(Cl)cc1Cl	-1%	-26%	1%	8	-8	-3%
Nc1ccc(C(=O)O)c(O)c1 (tested in a mixture with another compound)	nt	nt	-15%	nt	nt	nt
Oc1ccc(NCc2cccc(OCc3ccccc3)c2)cc1	1%	13µM*	16µM*	22*	47	?
Cc1ccc(Cn2nnc3c(=O)[nH]c(C4CCN(S(=O)(=O)c5ccccc5)CC4)nc32)cc1	3%	-24%	-2%	-4	-22	-12%
SMILES	LmPK inh	Sm TGR inh	Giardia FBPA inh	CHX counter	Shiga toxin inh	Tb PYK inh
O=C(Nc1sc2c(c1C(=O)Nc1cccc(Cl)c1)CCCC2)c1cccs1	nt	3%	nt	-6	-5	?
C/C=C\C=C\C(=O)Nc1cccc(C2=NOC3(C2)C[C@@H](C(N)=O)N(C(=O)C(c2ccccc2)c2ccccc2)C3)c1 (stereo partly drawn)	5%	1.8µM*	-18%	-6	0	-8%
Oc1ccc(N=Nc2c(O)ccc3ccccc23)cc1	-18%	-22%	?	32*	-36	-5%
COC(=O)c1ccc(NC(=O)CSc2nc3ncccc3[nH]2)cc1	-3%	-22%	0%	12*	22	-2%
O=C(c1ccco1)N(CCC(c1ccccc1)c1ccco1)Cc1ccc(F)cc1 (stereo not drawn)	-2%	-5%	0%	22*	20	-11%
CC(=O)c1c2c3c(c(Br)ccc3n(C)c1=O)C(=O)c1ccccc1-2	7%	-32%	nt	6	-7	0%
COc1ccc(Cl)cc1C(=O)NNC(=O)c1cccc([N+](=O)[O-])c1	-2%	nt	7%	-4	19	2%
COC(=O)c1cccc(NC(=O)c2nsc3ccccc23)c1	nt	-7%	nt	nt	nt	-19%
CC#CC(=O)N1CCC(n2nccc2NC(=O)c2ccc3c(c2)OCO3)CC1	1%	0%	3%	23*	72*	-2%
O=C(NCCCCc1ccccc1)Nc1cccc(F)c1	-1%	2%	3%	47*	48*	2%
O=S(=O)(Nc1ccc(O)c2ccccc12)c1ccc(F)cc1	nt	nt	nt	nt	nt	-8%
Cc1ccc(OCCNC(=O)CCC(=O)N2CCOCC2)cc1	nt	-8%	nt	nt	nt	-3%
CS(=O)(=O)c1nc(S(=O)(=O)c2ccc(Cl)cc2)c(NCc2ccccn2)s1	1%	35µM*	-1%	-9	-13	3%
CCN(CC(=O)NC1CCS(=O)(=O)C1)S(=O)(=O)c1ccc(Br)cc1 (stereo not drawn)	nt	nt	nt	nt	nt	-20%
CC(=O)Oc1ccc(OC(C)=O)c(SCCCCCN2CCOCC2)c1	?	50µM*	?	7	26	-2%
CN(C)CCCN1C(=O)c2oc3ccccc3c(=O)c2C1c1cccs1 (stereo not drawn)	-3%	?	-4%	22*	24*	-14%
C/C(=N/NC(=O)c1cccs1)c1ccc(N2CCOCC2)cc1	-6%	3%	0%	51*	70*	4%
CCc1ccc(NC(=O)C(=O)NCC2CCCO2)cc1 (stereo not drawn)	0%	-3%	0%	46*	101*	5%
O=C(Cc1ccccc1)N/N=C/c1cc(Br)c(Br)o1	5%	?	1%	43*	38*	-2%
CC(=O)Nc1ccc(/C=C/c2nc(-c3ccccc3O)n(-c3ccccc3)n2)cc1	nt	2%	nt	nt	nt	6%
COc1ccc(CN(C(=O)Nc2cccc(Cl)c2)c2ccccn2)cc1OC	nt	3%	nt	nt	nt	4%
COc1ccc(-c2nc(CSCC(=O)NC3CCN(Cc4ccccc4)CC3)c(C)o2)cc1OC	-2%	-14%	8%	14	-5	-7%
COc1ccc(NC(=S)NC2CC3CCC2C3)c(OC)c1 (stereo not drawn)	0%	2%	-20%	7	5	6%
CCN(CC)S(=O)(=O)c1cc(NC(=O)C2CC(=O)N(Cc3ccccc3)C2)ccc1Cl (stereo not drawn)	nt	-6%	nt	nt	nt	4%
CNc1nnc(CSc2nc3ccccc3s2)s1	-2%	7%	-3%	22*	84*	-10%
C=CCN1N=C(/C=C/c2ccc(OC)cc2)CCC1=O	-5%	13%	6%	54*	115*	2%
